Screening results (PubChem)
This is a sample that favours compounds with a hit; in the whole collection about 2.3% have one here.
TAG inh = inhibitors of triacylglycerol accumulation; AID 651582; H9c2 cells, Nile Red lipid (TAG) fluorescence; cells loaded with 200 µM oleic acid; hit rate 0.66% among 230,000; inhibition, % at 12.5 µM;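 active = pattern-corrected inhibition of lipid staining of at least 50% with the nuclear-stain viability signal not falling by more than 50%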
aDG glyco act = alpha-DG glycosylation activation; Pro5-aDG cells, alpha-DG glycosylation AlphaScreen (IIH6); 0% Pro5, 100% B10-LARGE cell signal; activation, % at 10 µM; hit rate 0.22% among 360,000; AID 624168;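 active = activation of at least 8% versus controls, or a plate z-score of at least 8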;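 note: Pro5 are CHO cells carrying HIG-tagged alpha-DG that lacks glycosylation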
FAS-TE inh = inhibitors of human fatty acid synthase thioesterase domain; inhibition, % at 15 µM; hit rate 0.67% among 360,000; P49327; recombinant FAS-TE, OMFH fluorogenic substrate, fluorescence endpoint; AID 602261;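 active = compounds whose normalised, plate-corrected inhibition of enzyme fluorescence in the single-dose primary screen is 50% or more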
Cardio protect = modulators protecting cardiomyocytes from myocardial damage. H9c2 cardiomyocytes, H2O2 injury protection, ATPLite, 2 h. protection from H2O2 cell death, % at 20 µM. hit rate 0.63% among 360,000;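 active = compounds giving at least 50% protection of heart cells from peroxide-induced death in the single-dose screen, raw or plate-pattern-corrected value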
Calpain2 inh = blocks pig calpain II enzyme activity | purified calpain II, fluorogenic peptide substrate, 30 min | inhibition, % at 16 µM | AID 1236 | hit rate 0.37% among 220,000;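 active = inhibition above about 50%, limit read from the data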
MIN6 prolif-1 = induces beta-cell replication in MIN6 cells; proliferation, % at 10 µM; AID 2380; MIN6 cells proliferation, ATPlite luminescence, 48 h; cells starved in 0.2% serum; 100% = growth in 10% serum; hit rate 0.29% among 330,000;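 active = compounds whose signal lies at least 3.5 SD above the mean of all wells on their plate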
MIN6 prolif-2 = confirmation of inducers of beta-cell replication in MIN6 cells; shares compounds with MIN6 prolif-1; MIN6 beta-cell proliferation, ATPlite luminescence, 48 h; cells kept in 0.2% serum; scaled between 0.2% and 10% serum; proliferation increase, % at 50 µM; 920 tested, under 10 active; AID 463095;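 active = proliferation increase above 40% at any of the four tested concentrations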
Large screens that a line does not name were inactive (follow-up assays come after a bar, where shown).

O=C1C(Cc2ccccc2)Nc2ncnc(N3CCN(c4ccccc4)CC3)c2N1Cc1ccccc1 (centres undefined)	none (no result: Calpain2 inh)
O=C(NCc1cccs1)c1ccc2sc(COCCO)nc2c1	none (no result: Calpain2 inh, MIN6 prolif-1)
CC(=O)C1CCC2C3CCC4CC(=O)CCC4(C)C3C(O)CC12C (centres undefined)	none (no result: Calpain2 inh, MIN6 prolif-1)
O=C(OCc1nnc(-c2ccccc2)o1)c1cccc(-n2cnnn2)c1	MIN6 prolif-1 11 (no result: Calpain2 inh) | MIN6 prolif-2 inactive
COc1ccc(NS(=O)(=O)c2cccc(C(=O)NNC(=O)CNC(=O)c3cccc(C)c3)c2)cc1	MIN6 prolif-1 9.7 (no result: Calpain2 inh) | MIN6 prolif-2 inactive
O=C(Cn1cnc2ccccc21)Nc1cccc([N+](=O)[O-])c1	MIN6 prolif-1 8.2 | MIN6 prolif-2 inactive
CC(C)CC(C(=O)NC1CCCCC1)N(Cc1cccs1)C(=O)c1snc(C(N)=O)c1N (centres undefined)	Cardio protect 51, MIN6 prolif-1 7.1 | MIN6 prolif-2 inactive
CC(C)(C)CNC(=O)C1(C)CCN1C(=O)Cc1ccc(-c2ccccc2)cc1 (centres undefined)	none (no result: Calpain2 inh, MIN6 prolif-1)
CCC(=O)Nc1cc(C(=O)O)ccc1Sc1ccc(C)cc1	MIN6 prolif-1 7.5 | MIN6 prolif-2 inactive
Cc1ccccc1OCC(=O)N(Cc1ccco1)c1c(N)n(Cc2ccccc2)c(=O)[nH]c1=O	none (no result: Calpain2 inh)
Cc1cn([C@H]2C[C@H](O)[C@@H](/C=C/C(=O)NCc3ccco3)O2)c(=O)[nH]c1=O	none (no result: TAG inh, Calpain2 inh, MIN6 prolif-1)
Cc1c(-c2ccccc2)[n+](=O)c2c(n1[O-])CCC2	MIN6 prolif-1 8.9 | MIN6 prolif-2 inactive
Brc1cccc(-c2nnc(SCc3ccon3)n2-c2ccccc2)c1	MIN6 prolif-1 12 | MIN6 prolif-2 inactive
COc1ccc(-c2c(C(C)=O)c(C)nc3sc4c(c23)NC(c2ccccc2)NC4=O)cc1 (centres undefined)	none (no result: TAG inh)
Cn1c(=O)c2[nH]c(SCc3cccnc3)nc2n(C)c1=S	none (no result: Calpain2 inh, MIN6 prolif-1)
C=CCn1c(-c2cccc(OC)c2)nc2nc3ccccc3nc21	MIN6 prolif-1 9.1 (no result: TAG inh) | MIN6 prolif-2 inactive
COc1cc(C)c(Cl)cc1S(=O)(=O)N1CCSC1	none (no result: TAG inh, Calpain2 inh)
COCOCCn1cc(CN2CCS(=O)(=O)N(Cc3ccc(-c4ccc(OC)nc4)cc3)C(C(C)C)C2=O)nn1 (centres undefined)	none (no result: Calpain2 inh, MIN6 prolif-1)
Nc1ccc(N(CCO)CCO)cc1	none
O=C(Nc1ccc2c(c1)OCCO2)C(c1cc2ccccc2o1)N1CCN(c2ccc(F)cc2)CC1 (centres undefined)	none (no result: TAG inh, Calpain2 inh, MIN6 prolif-1)
CC(=O)N1CCN(c2ccc(S(=O)(=O)NCCN(C(C)C)C(C)C)cc2[N+](=O)[O-])CC1	none
O=C(C1CCCCC1)N1C[C@@H](O)[C@H](n2cc(C3CC3)nn2)C[C@@H]1c1ccc(Cl)cc1	none (no result: Calpain2 inh, MIN6 prolif-1)
FC(F)Sc1nnc(-c2cccs2)n1-c1ccccc1	MIN6 prolif-1 9.6 (no result: TAG inh) | MIN6 prolif-2 inactive
C[C@]12c3[nH]c4cc(-c5ccco5)ccc4c3CCN1C(=O)[C@@H](CC(=O)NCc1cccc(C(F)(F)F)c1)C[C@@H]2C(=O)N1CCCCC1	none (no result: Calpain2 inh, MIN6 prolif-1)
CCc1nc2ccccc2n1CC(O)COCC1CC=CCC1 (centres undefined)	MIN6 prolif-1 12 | MIN6 prolif-2 inactive
Cc1ccccc1C(=O)OCC(=O)NCC1COc2ccccc2O1 (centres undefined)	MIN6 prolif-1 12 (no result: Calpain2 inh) | MIN6 prolif-2 inactive
COc1ccc(-c2cn[nH]c2-c2ccc(OC)cc2O)cc1	MIN6 prolif-1 9.3 (no result: TAG inh, Calpain2 inh) | MIN6 prolif-2 inactive
Cc1cc2c(ncn2C(C)C)c(NS(=O)(=O)c2ccc(F)cc2)c1C	MIN6 prolif-1 8.9 | MIN6 prolif-2 inactive
CC(NCc1ccccc1)C1COc2ccccc2O1 (centres undefined)	MIN6 prolif-1 5.5 | MIN6 prolif-2 inactive
CCOC(=O)c1c(NC(=O)COC(=O)CCOc2ccc(C)cc2)sc(C(=O)N(C)C)c1C	none (no result: Calpain2 inh)
N#Cc1ccc(OCC(=O)NCC2COc3ccccc3O2)cc1 (centres undefined)	MIN6 prolif-1 11 (no result: Calpain2 inh) | MIN6 prolif-2 inactive
O=C(Nc1ccccc1F)NC1CCCc2ccccc21 (centres undefined)	MIN6 prolif-1 7.2 | MIN6 prolif-2 inactive
Cc1ccc(S(=O)(=O)N2C[C@H]3C(=O)C[C@@H](c4ccccc4)N(S(=O)(=O)c4ccc(C)cc4)[C@H]3C[C@H]2c2ccccc2)cc1	none (no result: Calpain2 inh, MIN6 prolif-1)
Cc1ccccc1CNC(=O)c1ccccc1SCC(=O)NCc1ccco1	none (no result: Calpain2 inh)
CC(=O)Oc1cccc(C2=CC(=O)CC(C)(C)C2=O)c1	none (no result: Calpain2 inh, MIN6 prolif-1)
CN(C)/C=N/c1c(C#N)cnn1-c1ncnc2sc(-c3ccccc3)cc12	MIN6 prolif-1 12 (no result: TAG inh) | MIN6 prolif-2 inactive
CC1(C)CC(=S)Nc2ccccc2S1	MIN6 prolif-1 11 | MIN6 prolif-2 inactive
CCN(C)C1CN(Cc2cn(Cc3cccc(Cl)c3)nn2)S(=O)(=O)C1 (centres undefined)	none (no result: TAG inh, Cardio protect, Calpain2 inh, MIN6 prolif-1)
Cc1nc2ccc(NC(=O)c3ccc(Br)o3)cc2s1	none
CCOC(=O)c1ccccc1NC(=O)CN(c1ccccc1C)S(C)(=O)=O	MIN6 prolif-1 8.4 | MIN6 prolif-2 inactive
O=P(O)(CCCP(=O)(O)CCc1ccccc1)CCc1ccccc1	MIN6 prolif-1 8.8 (no result: Calpain2 inh) | MIN6 prolif-2 inactive
CCN(CC)CCCC1(CN)OCCc2ccccc21 (centres undefined)	MIN6 prolif-1 8.4 (no result: TAG inh) | MIN6 prolif-2 inactive
COc1c(OC(C)=O)c(=O)n2c3ccccc3c3ccnc1c32	none (no result: TAG inh, Calpain2 inh)
C/C(=N\Nc1nc(C)cc(C)n1)c1ccc(N2CCOCC2)cc1	none
CCOc1cc(/C=N/n2cnnc2)ccc1OCC(=O)Nc1ccccc1OC	MIN6 prolif-1 8.0 | MIN6 prolif-2 inactive
O=C1NC2(CCCCC2)C(=O)N1c1ccc(Cl)cc1	MIN6 prolif-1 8.4 (no result: TAG inh, Calpain2 inh) | MIN6 prolif-2 inactive
Cc1ccc(C(=O)NC(=S)N2CCN(c3cc(C)ccc3C)CC2)cc1	none (no result: Calpain2 inh)
Cc1cnc(CNC(=O)c2csc([C@@H]3C[C@H](O)[C@@H](CO)O3)n2)cn1	none (no result: Calpain2 inh, MIN6 prolif-1)
COc1cc(/C=C/c2[nH]c(=O)[nH]c(=O)c2[N+](=O)[O-])cc(OC)c1O	MIN6 prolif-1 5.7 (no result: TAG inh, Calpain2 inh) | MIN6 prolif-2 inactive
CCOC(=O)c1cnc2ccc(C(=O)OC)cc2c1NCCc1ccc(OC)c(OC)c1	Cardio protect 53, MIN6 prolif-1 0.0 (no result: TAG inh) | MIN6 prolif-2 inactive
COc1ccc(CCC(C)N(C)Cc2ccccc2)cc1 (centres undefined)	MIN6 prolif-1 6.6 (no result: Calpain2 inh) | MIN6 prolif-2 inactive
O=C(CN1CCCC1)Nc1c(C(=O)C2CC2)oc2ccccc12	MIN6 prolif-1 7.1 | MIN6 prolif-2 inactive
COc1ccc(Cl)cc1NC(=O)NN1CCN(C)CC1	none (no result: TAG inh, Calpain2 inh)
CCOC(=O)N1CCN(C(=O)C(CC(C)C)NS(=O)(=O)c2ccc(C)cc2)CC1 (centres undefined)	none (no result: Calpain2 inh)
Cc1cc(NS(=O)(=O)c2ccc(NC(=O)CSc3nnc(-c4ccco4)n3C)cc2)nc(C)n1	MIN6 prolif-1 5.8 (no result: TAG inh) | MIN6 prolif-2 inactive
CC1Cc2nc(SCC(=O)OCc3ccccc3)n(C)c(=O)c2S1 (centres undefined)	MIN6 prolif-1 15 | MIN6 prolif-2 inactive
O=C(COC(=O)c1ccccc1Cl)NCc1cccs1	none (no result: Calpain2 inh, MIN6 prolif-1)
CCCNC(=O)c1n[nH]c(=O)c2ccccc12	MIN6 prolif-1 5.6 | MIN6 prolif-2 inactive
Cc1ccc(CNC(=O)C2CCCN(c3ncnc4c3nc3n4CCCCC3)C2)cc1 (centres undefined)	MIN6 prolif-1 14 (no result: TAG inh, Calpain2 inh) | MIN6 prolif-2 inactive
CCN1CCN(c2sc(S(C)(=O)=O)nc2S(=O)(=O)c2ccc(C)cc2)CC1	MIN6 prolif-1 16 (no result: TAG inh, Calpain2 inh) | MIN6 prolif-2 inactive
CCOC(=O)N1CCC(N2Cc3cccc(C(=O)Nc4cccc(F)c4)c3C2=O)CC1	none
O=C(Nc1cccn2nc(COCCO)nc12)C(c1ccccc1)c1ccccc1	none (no result: Calpain2 inh, MIN6 prolif-1)
